LYPLA2 counter: blocks human lysophospholipase 2, a PME1 counter-screen | AID 2177 | inhibition, % at 5.9 µM | recombinant LYPLA2, FP-Rh probe fluorescence polarization | O95372 | 320,000 compounds, 0.38% hits;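 active = inhibition above the screen-wide mean plus 3 SD, limit set per campaign, cut at about 26% in these data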;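 also: 0% = LYPLA2 with DMSO and 100% = wells lacking LYPLA2 enzyme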
LYPLA1 counter: blocks human lysophospholipase 1, a PME1 counter-screen. recombinant LYPLA1, FP-Rh probe fluorescence polarization. inhibition, % at 5.9 µM. 320,000 compounds, 0.16% hits. AID 2174;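 active = inhibition above the mean of all tested compounds plus 3 SD, set per campaign, cut at about 14% in these data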;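 also: inhibitors block serine hydrolase probe labeling of LYPLA1 so polarization falls; 0% = enzyme with DMSO and 100% = wells lacking LYPLA1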
PREPL inh: inhibits the human prolyl oligopeptidase-like enzyme | inhibition, % at 5.96 µM | Q4J6C6 | AID 2751 | recombinant PREPL, fluorescence polarization activity-based probe | 320,000 compounds, 0.68% hits; in the data active = inhibition above about 43%;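 also: 0% = enzyme with DMSO and 100% = wells lacking enzyme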
Target sequence (Q4J6C6 whole entry, looked up): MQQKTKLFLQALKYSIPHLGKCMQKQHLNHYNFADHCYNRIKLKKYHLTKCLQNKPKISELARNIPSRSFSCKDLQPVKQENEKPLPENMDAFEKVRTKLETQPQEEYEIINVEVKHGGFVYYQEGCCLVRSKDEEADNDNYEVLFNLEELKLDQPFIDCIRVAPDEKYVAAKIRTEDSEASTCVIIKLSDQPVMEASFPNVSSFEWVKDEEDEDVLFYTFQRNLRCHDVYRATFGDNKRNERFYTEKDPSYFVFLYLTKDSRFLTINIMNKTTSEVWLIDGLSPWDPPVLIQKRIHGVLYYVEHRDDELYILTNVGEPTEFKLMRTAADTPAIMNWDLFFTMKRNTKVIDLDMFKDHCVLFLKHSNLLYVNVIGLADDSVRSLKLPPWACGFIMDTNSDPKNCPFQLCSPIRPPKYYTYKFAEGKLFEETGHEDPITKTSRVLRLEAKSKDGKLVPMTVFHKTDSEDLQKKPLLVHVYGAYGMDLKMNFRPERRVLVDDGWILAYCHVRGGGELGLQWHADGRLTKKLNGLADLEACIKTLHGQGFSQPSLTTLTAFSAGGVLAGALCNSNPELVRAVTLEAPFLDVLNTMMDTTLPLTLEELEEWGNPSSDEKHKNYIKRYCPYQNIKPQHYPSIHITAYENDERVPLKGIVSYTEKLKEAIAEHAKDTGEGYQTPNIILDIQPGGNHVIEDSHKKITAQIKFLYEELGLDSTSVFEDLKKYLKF
GSTO1 inh: counter-screen for RBBP9 inhibitors: inhibitors of human GSTO1; P78417; recombinant GSTO1, activity-based probe fluorescence polarization; inhibition, % at 5.96 µM; 300,000 compounds, 1.1% hits;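 active = inhibition above the campaign mean inhibition plus 3 SD, cut at about 35% in these data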;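 also: 0% = GSTO1-1 with DMSO and 100% = wells lacking GSTO1-1 enzyme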
Fam108B inh: Fam108B inhibition, counter-screen for RBBP9 inhibitors; recombinant Fam108B, FP-Rh probe fluorescence polarization; inhibition, % at 9.51 µM; 300,000 compounds, 0.33% hits; AID 1947;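 active = inhibition above the screen mean inhibition plus 3 SD, computed separately per campaign, cut at about 18% in these data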;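 also: inhibitors lower polarization as less probe binds the enzyme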
PME-1 inh: blocks human protein phosphatase methylesterase 1; inhibition, % at 5.9 µM; Q9Y570; recombinant PME-1, FP-Rh probe fluorescence polarization; 320,000 compounds, 0.53% hits;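 active = inhibition above the campaign mean of all compounds plus 3 SD, cut at about 26% in these data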;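 also: competitive labeling of PME-1 active site by serine hydrolase directed probe; 0% = PME-1 with DMSO and 100% = wells lacking PME-1 enzyme; inhibitors block probe labeling so polarization falls and inhibition rises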
* = called active by the depositor; · = no result shown. Most compounds without a hit are left out; they make up all but 1.9% or so of the library.

SMILES | LYPLA2 counter | LYPLA1 counter | PREPL inh | GSTO1 inh | Fam108B inh | PME-1 inh
CC(=O)N1CCC(C(=O)N2CCN(S(=O)(=O)c3ccc(Cl)s3)CC2)CC1 | 8.0 | 4.6 | 1.1 | 5.6 | 0.8 | 6.0
Cc1nn(-c2ccccc2)c2sc(-c3n[nH]c(=S)o3)cc12 | 5.7 | 8.7 | 20.0 | 5.9 | 7.1 | 39.1*
COC(=O)C1=C(C)N(Cc2ccc(C)cc2)C(=O)/C1=C\c1ccc(O)c(OC)c1 | -3.9 | -2.0 | 9.3 | 34.2 | 1.6 | 8.6
Cc1ccc(-n2c(C)cc(=O)cc2C)c(C)c1 | 7.5 | 5.6 | 36.8 | 3.5 | -2.7 | 1.2
CC(C)(C)N(Cc1ccccc1)C(=O)COC(=O)C1CCCCC1 | · | · | 27.0 | · | · | ·
CCn1c(=O)c2cc(C(=O)Nc3ccc(OC)cc3OC)sc2c2ccccc21 | -0.1 | 3.1 | 4.5 | -0.4 | -0.9 | 31.9*
CC(=O)NN1C(=O)/C(=C\c2ccccc2)SC1=S | 4.7 | -1.4 | -4.0 | 3.6 | 0.2 | 0.1
Cc1nc2ccccc2n1/N=C/c1ccc([N+](=O)[O-])o1 | 3.0 | 2.1 | 6.6 | 36.7* | 1.3 | 0.8
COCCn1nnnc1C(c1cccs1)N1CCN(c2nc3ccccc3s2)CC1 (stereo not given) | -3.1 | -1.7 | 50.3* | 4.7 | 1.1 | 4.0
Cc1cc(C)c(C#N)c(SCc2c(F)cccc2[N+](=O)[O-])n1 | 34.3* | 3.5 | 12.8 | -3.4 | 4.4 | -1.6
CC(C)N1CCC2(CC1)C(C#N)=C(N)NC(S)=C2C#N | -13.8 | -13.5 | 49.2* | 9.7 | -7.3 | -12.8
CCC(Cc1ccccc1)NS(=O)(=O)c1ccc2c(c1)NC(=O)CO2 (stereo not given) | 6.9 | 1.5 | -8.6 | 22.3 | -1.5 | -2.4
Cc1ccc(S(=O)(=O)Nc2ncnc3ccccc23)cc1 | -0.6 | -1.1 | 10.6 | 3.8 | -0.6 | -1.4
O=C1c2cccc3c([N+](=O)[O-])ccc(c23)C(=O)N1c1ccc(Cl)cn1 | -6.3 | -10.0 | 26.1 | -55.1 | 7.3 | 27.6*
C#CCOCCOCCOCCNc1nc(N2CCN(C(=O)[C@H](Cc3cc4ccccc4[nH]3)n3cc([C@@H](N)C(C)CC)nn3)CC2)nc(N2CCN(C(=O)[C@H](Cc3cc4ccccc4[nH]3)n3cc([C@@H](N)CC(C)C)nn3)CC2)n1 (stereo not given in full) | -7.5 | -4.6 | 68.9* | 0.0 | 3.2 | -0.2
CC(=O)N(c1ccccc1C)C1CCCC1 | 3.3 | -0.2 | -6.0 | -2.6 | 3.7 | 5.1
CCN(Cc1ccc2c(c1)OCO2)C(=O)CSc1nc(C)nc2sc(C)c(C)c12 | 5.1 | 2.1 | -7.8 | · | · | -3.0
COc1ccc2c3c(cccc13)C(=O)N(O)C2=O | 4.3 | 3.1 | 4.0 | -4.1 | 0.6 | -0.6
CNS(=O)(=O)c1cc(C(=O)OCC(=O)NC2CCCc3ccccc32)ccc1Cl (stereo not given) | 4.8 | 1.5 | -7.7 | 3.3 | 3.4 | 27.9*
N#C/C(C(=O)Nc1ccc(Cl)cc1)=C(/S)Nc1ccccc1 | -5.8 | -2.0 | 20.4 | 52.2* | 5.9 | 8.1
CC(C)(C)c1ccc(NC(=O)CN2C(=O)NC(C)(C3CC3)C2=O)cc1 (stereo not given) | 3.8 | -1.7 | 4.5 | · | · | -5.8
O=c1cc(-c2ccc(Cl)c(Cl)c2)[nH][nH]1 | 2.1 | -4.9 | 8.6 | 19.1 | 3.7 | 2.0
O=C(Cc1ccccc1[N+](=O)[O-])NNC(=O)c1ccncc1 | 3.6 | 3.4 | 2.6 | · | · | 4.2
O=C1CC(CSc2ccc(Cl)cc2)=NN1 | 1.0 | 0.3 | 16.6 | 37.0* | 1.2 | 3.6
COc1cc(C2Nc3cccc4cccc(c34)N2)cc(OC)c1O | 9.7 | -14.5 | 16.0 | 24.8 | 40.5* | 48.4*
SMILES | LYPLA2 counter | LYPLA1 counter | PREPL inh | GSTO1 inh | Fam108B inh | PME-1 inh
COC(CN(C)C(C(=O)NC1CCCCC1)c1ccccc1)OC (stereo not given) | 1.8 | 2.7 | 9.1 | 1.3 | -0.1 | 4.9
COc1cc(/C=N/NC(=O)c2cccc(S(=O)(=O)N3CCCC3)c2)ccc1O | -1.3 | 0.1 | 5.8 | 1.6 | 0.6 | 5.1
CCOc1ccc(N=C/C=C/c2ccccc2)c(O)c1 | 3.8 | 2.5 | 11.4 | 54.5* | 2.0 | 58.4*
O=C(CSc1nnc(-c2cnccn2)n1Cc1ccco1)c1ccc2ccccc2c1 | 0.4 | -5.4 | 12.6 | 37.6* | -2.7 | -0.9
O=C(C1CCCN1S(=O)(=O)c1cccc2cccnc12)N1CCn2c1nc1ccccc12 (stereo not given) | -4.8 | 1.7 | -15.4 | 5.2 | 2.1 | -1.7
C/C(=N\N=C(/N)SC1CC(=O)N(c2ccc(Cl)cc2)C1=O)c1cccs1 (stereo not given) | -2.5 | -5.4 | -1.6 | 36.3* | 1.5 | 2.4
CCN1/C(=C/c2ccc3cccc(C)c3[n+]2CC)Sc2ccccc21 | 5.0 | 1.5 | 60.4* | 1.5 | -7.2 | -8.0
COc1cc(/C=N\n2nnnc2N)ccc1OCc1ccc(F)cc1 | -2.9 | -3.4 | 31.3 | -8.2 | -0.2 | -3.2
CC(C)c1ccc2[nH]c(O)c(N=NC(=O)c3ccc(CSc4nncn4C)cc3)c2c1 | -0.2 | 0.3 | 1.0 | -12.5 | -4.1 | 30.0*
CN1CCN(C2=C(NS(=O)(=O)c3cccs3)C(=O)c3ccccc3C2=O)CC1 | 2.7 | -1.2 | -0.3 | 16.8 | 0.2 | 1.9
COc1ccc(C(=O)Cn2cnc3ccc(Cl)cc3c2=O)cc1F | 0.1 | -6.0 | 1.8 | 1.2 | -4.2 | -5.8
Cc1ccc(-c2cnn(-c3ccccc3)c2N)cc1 | -8.9 | -4.0 | 41.4 | -7.6 | 5.0 | 8.5
O=C(NNc1c2ccccc2nc2ccccc12)c1ccc(O)cc1 | 1.4 | -0.6 | 35.9 | -5.8 | 7.9 | 49.4*
O=C(CN1CCC(NC(=O)Cc2ccccc2)CC1)Nc1ccccc1Br | -0.7 | -1.7 | -5.8 | 1.5 | 0.7 | -3.8
O=C1CC(=O)N(Cc2ccco2)C(=O)N1 | -1.1 | 2.0 | -2.7 | 37.4* | 6.9 | -5.6
CC1(C)CC(=O)C2=C(C1)N1C(=C(C#N)C2c2ccc(Cl)cc2)N=C(N)c2ccccc21 (stereo not given) | -1.6 | -2.8 | 8.2 | -0.5 | 1.2 | 31.3*
CCOc1cc(C(=O)N(CC)CC(=O)Nc2ccc3c(c2)OCCO3)ccc1OC | 0.5 | -3.6 | 9.1 | · | · | -3.5
CC1CCCC(C)N1/N=C/c1ccc(O)c(O)c1 (stereo not given) | 6.3 | -4.6 | 14.6 | 35.9* | 2.7 | 3.1
CCCCN1C(=O)Cc2c1nc(N)c1c(N)nc(N(CCC)CCC)c(C#N)c21 | -0.5 | -0.8 | 17.2 | 73.0* | 8.6 | 23.6
CCCN1CCCc2cc(CN)ccc21 | 18.0 | 3.3 | 63.3* | 63.6* | 10.9 | 7.0

Screening results: PubChem BioAssay, The Scripps Research Institute Molecular Screening Center
